These results are taken from PubChem BioAssay AID651635 (National Center for Advancing Translational Sciences (NCATS), 2012).

Out of some 400,000 compounds screened, about 1,900 (0.47%) were called active. Roughly 14% stayed inconclusive and do not appear here. Only a selection was taken, and actives are over-represented in it overall. Values without a mark were called inactive. Calls come from the whole dose curve; as a rule, active = well fitted cell-killing curve with a large enough effect; inconclusive = small, poorly fitted or top-dose-only effect, or effect the other way; inactive = no such curve, though single readings can be large or run the other way.
Potency is the fitted concentration of half-maximal effect.

The nature of this assay: Viability Counterscreen for Primary qHTS for Inhibitors of ATXN expression. Note: nearly all actives have a fitted effect of over 40% in size. The following applies: S2 cells (HEK-293 line with an ATXN2-luciferase reporter) viability, CellTiter-Fluor protease fluorescence, 24 h; series mostly up to 56.7 µM; activity change, negative = cytotoxicity: at the top concentration. (A counterscreen serves to expose hits that act by an unwanted route or on another target.)
For `COc1ccccc1NC(=O)c1oc2ccccc2c1NC(=O)COc1ccccc1OC`, the “activity change, negative = cytotoxicity” value is -17.9%.

For the molecule `O=C(CCN1Cc2ccccc2OC(c2ccccc2)C1)N[C@@H]1CS(=O)(=O)C[C@H]1O` (stereo partly drawn), the “activity change, negative = cytotoxicity” value was -3.77%. Still for that read-out and setting: next, `CC(OC(=O)c1ccc([N+](=O)[O-])cc1)C(=O)NCC1CCCCC1` (stereo not drawn): -6.52%. For `Cc1oc2ccc(O)c(CN3CCOCC3)c2c1C(=O)Nc1cccc(Cl)c1C`, the “activity change, negative = cytotoxicity” value is -18.9%. `CC(C)C[C@H]1CNC(=S)N1C[C@H]1CCCN1C[C@H](Cc1ccc(O)cc1)N1C[C@H](Cc2ccc(O)cc2)N(CC2CCCCC2)C1=S`: the Potency was 31.6 µM (active). Turning to `COC(=O)/C=C(/C)N`, the “activity change, negative = cytotoxicity” value is -9.41%. Same read-out and setting: next, `COCCN1CCN(C(=O)c2sc3ncnc(NCC4CCCO4)c3c2C)CC1` (stereo not drawn): -15.3%; `Cc1csc(NC(=O)Nc2ccccc2[N+](=O)[O-])n1`: -25.1%. Turning to `CC(C)(C)S(=O)N1Cc2cc(C(=O)NCCCN3CCOCC3)nc(-c3cccc(-c4cc5ccccc5o4)c3)c2[C@H]1CCO` (stereo partly drawn), the “activity change, negative = cytotoxicity” value is -37.5%. Same read-out and setting: next, `CC(Oc1ccccc1)C(=O)N[C@@H]1C(=O)N2[C@@H]1SC(C)(C)[C@@H]2C(=O)O` (stereo partly drawn): -12.4% [at 25.4 µM]; `COCc1cccc(-c2csc(C(O)c3ccc(F)cc3)n2)c1` (stereo not drawn): -24.3%; `CN1CCN(c2nc3c(c(=O)[nH]c(=O)n3C)n2Cc2cccc3ccccc23)CC1`: -28.2%.

In the case of `COc1cc(C(=O)OC(C)C(=O)NCC2CCCCC2)cc(NC(=O)c2ccco2)c1OC` (stereo not drawn), the Potency was 31.6 µM (active). As to `CCCCN1CC(COCc2ccccc2)OCCS1(=O)=O` (stereo not drawn), the “activity change, negative = cytotoxicity” value was -18.3%. Still for that read-out and setting: next, `Cc1ccccc1-c1ccc2c(c1)O[C@@H](CN(C)Cc1ccc(C(=O)O)cc1)[C@@H](C)CN([C@H](C)CO)S2(=O)=O`: -7.46%. Take `Oc1ccc(Br)cc1/C=N/Nc1ccccn1`: the Potency is 0.251 µM (active). Regarding `CN(C)CCNC(=O)c1ccc(-c2cn3c(-c4ccc(Oc5ccccc5)cc4)cnc3cn2)cc1`, the “activity change, negative = cytotoxicity” value is 3.68%. Take `CCN1CCN(Cc2c(O)ccc3oc(C)c(C(=O)Nc4ccc(C)cc4C)c23)CC1`: the “activity change, negative = cytotoxicity” value was -3.39%.

With `CC(=O)Nc1ccc(-c2csc(NC(=O)Nc3ccccc3)n2)cc1`, the Potency was 15 µM (active).

In the case of `Cn1c(=O)[nH]c(=O)c2c1nc(N1CCN(CCO)CC1)n2CCSc1nc2ccccc2s1`, the “activity change, negative = cytotoxicity” value is 12.4%. The same measure, in the same setting: next, `CN[C@@H]1[C@@H](O)[C@@H](O[C@@H]2[C@H](O)[C@H](O[C@H]3OC(CN)=CC[C@H]3N)[C@@H](N)C[C@H]2N)OCC1(C)O` (stereo partly drawn): -11.6%. Consider `O=C(CSC1=NCCS1)Nc1nc(-c2ccccc2)cs1`, for which the “activity change, negative = cytotoxicity” value was -18.4%. Take `CC1(Cc2cccc(C#N)c2)C(=O)Nc2ccc(-c3cccc(C(F)(F)F)c3)cc21` (stereo not drawn): the Potency is 25.1 µM (active). In the case of `CCOC(=O)Cc1cccc(-c2cc(CCCCCCc3ccc(O[C@H]4O[C@H](COC(C)=O)[C@@H](OC(C)=O)[C@H](OC(C)=O)[C@@H]4OC(C)=O)c(-c4cccc(CC(=O)OCC)c4)c3)ccc2O[C@H]2O[C@H](COC(C)=O)[C@@H](OC(C)=O)[C@H](OC(C)=O)[C@@H]2OC(C)=O)c1`, the “activity change, negative = cytotoxicity” value was -7%.

Turning to `O=C(Nc1ccncc1)c1ccccc1[N+](=O)[O-]`, the “activity change, negative = cytotoxicity” value was -7.59%. Take `O=C(CCl)Nc1ccc(Sc2ccc(NC(=O)CCl)cc2)cc1`: the Potency was 11.2 µM (active). Take `CC(OC(=O)c1cccc(S(=O)(=O)N2CCOCC2)c1)C(=O)NCC1CCCCC1` (stereo not drawn): the “activity change, negative = cytotoxicity” value is -31.2%. Turning to `CC(=O)Nc1ccc(-c2cn3cccnc3n2)cc1`, the “activity change, negative = cytotoxicity” value is -17.5%.
